For assay [1], the target named is Furin (Homo sapiens) (UniProt P09958). As to the kind of experiment: Furin counterscreen qHTS for Zika virus inhibitors (AID 1347149). Further: nearly all actives have a fitted effect of over 70% in size. Further: potency means the concentration at half of the fitted maximal effect. The essentials:
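Fluorogenic cleavage of BOC-RVRR-AMC (2 microM final, Km ~15 µM) was monitored (ex 340, em 450 nm) at 37C after 15 min RT preincubation of 5 nM furin with compounds in HEPES pH 7.0 buffer with CaCl2 and Triton X-100. Percent inhibition was fitted to a 4-parameter Hill curve.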

In assay [2] the test system is Zika virus NS2B-NS3 protease (linked construct). In words: Confirmatory screen NINDS AMC qHTS for Zika virus inhibitors (AID 1347152). Further: nearly all actives have a fitted effect of over 70% in size. Further: potency means the concentration at half of the fitted maximal effect. In a few lines: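 IC50s from 4-parameter Hill fits of percent inhibition, based on AMC fluorescence gain (340/450 nm) over 15 min with 10 microM Bz-Nle-KRR-AMC. Enzyme: 1 nM linked NS2B-NS3 in Tris-HCl pH 8.0; 15-min compound preincubation.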

Assay [3] relates to Zika virus NS2B-NS3 protease (unlinked complex). As to the kind of experiment: Confirmatory screen GU AMC qHTS for Zika virus inhibitors (AID 1347153). Further: nearly all actives have a fitted effect of over 70% in size.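 On Potency: enzyme at 25 nM with substrate at 10 µM below its Km of 18.3 µM; potency means the concentration at half of the fitted maximal effect.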 The essentials:
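Unlinked NS2B-NS3 complex (25 nM) in 10 mM Tris-HCl pH 8.0, 0.01% Tween 20 preincubated 15 min with compound, then 10 microM Bz-Nle-KRR-AMC (Km 18.3 µM). Fluorescence change over 15 min, normalized, Hill-fitted.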

In assay [4] the test system is Zika virus NS2B-NS3 protease. In words: Primary screen GU AMC qHTS for Zika virus inhibitors (AID 1347154). Further: potency means the concentration at half of the fitted maximal effect; nearly all actives have a fitted effect of over 70% in size. The essentials:
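Fluorogenic AMC-substrate cleavage by noncovalent NS2B-NS3 protease complex (25 nM, pH 8.0 Tris buffer with Tween 20) followed for 15 minutes at room temperature (~20% conversion). Percent inhibition from ex340/em450 signal change, fitted by 4-parameter Hill equation.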

A short description of assay [5]: Confirmatory screen NINDS Rhodamine qHTS for Zika virus inhibitors (AID 1347161). Further: potency means the concentration at half of the fitted maximal effect; nearly all actives have a fitted effect of over 60% in size. The essentials: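 Enzyme (25 nM, linked NS2B-NS3) was preincubated 15 min with compound in 10 mM Tris-HCl pH 8.0, 0.01% Tween 20. Rhodamine110 substrate (1.5 microM) was then added and fluorescence read at start and after 15 min.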
Assay [6] deals with Zika virus NS2B-NS3 protease (linked construct). As to the kind of experiment: 384 well plate NINDS Rhodamine confirmatory qHTS for Zika virus inhibitors (AID 1347164).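 Further: fluorescence from protease cleavage of Ac-LKRR-rhodamine 110 substrate; potency means the concentration at half of the fitted maximal effect; nearly all actives have a fitted effect of over 65% in size.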 The essentials: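 Fluorescence at 485/538 nm was measured 25 minutes after adding 10 microM Ac-LKRR-Rd substrate, in the dark at room temperature. The protease (5, 30 or 60 nM final) had been preincubated ~15 minutes with compound; aprotinin as control.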

Assay [7] is described as follows: HepG2 cells viability qHTS for Zika virus inhibitors (AID 1347168). Further: potency means the concentration at half of the fitted maximal effect. The essentials:
(§1)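 Compounds were tested in concentration series on cells grown in DMEM containing 4% FBS. After 24 to 48 hours, cellular ATP was measured by luminescence with CellTiter Glo.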

Assay [8] is described as follows: Primary qHTS for small molecule stabilizers of the endoplasmic reticulum resident proteome: Secreted ER Calcium Modulated Protein (SERCaMP) assay (AID 1508630). In a few lines:
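GLuc-SERCaMP-expressing SH-SY5Y cells, pretreated 16 h with compound, are challenged with thapsigargin to empty ER calcium stores; after 4 h, coelenterazine is added directly to the medium and luminescence is imaged.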

Assay [9] is described as follows: ZIKV-mCherry secondary qHTS for Zika virus inhibitors (AID 1347158). Further: top concentration of the series differs between compounds. The essentials:
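Vero, 5,000 cells/well, o/n 37 °C; cpd pin-transferred in DMSO; ZIKV-mCherry MOI 1, 48-72 h 37 °C; 32% PFA stock fix, Hoechst; imaged 10x DAPI/mCherry; mCherry+ threshold 450 RFU; % infection.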

Assay [10] deals with Zika virus NS2B-NS3 protease (linked). In words: 384 well plate NINDS AMC confirmatory qHTS for Zika virus inhibitors (AID 1347163). Further: potency means the concentration at half of the fitted maximal effect; nearly all actives have a fitted effect of over 50% in size. The essentials: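 Linked NS2B-NS3 protease (final 5 nM, 30 nM or 60 nM) was preincubated with compounds (final up to 1 mM) for ~15 minutes. Ac-VKTGKR-AMC substrate (final 30 microM) then reacted for 25 minutes at room temperature in the dark. Fluorescence (ex 355/em 460 nm) was normalized to no-enzyme and no-inhibitor controls.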

Assay [11] in a line: Tertiary RLuc qRT-PCR qHTS assay for Zika virus inhibitors (AID 1347169). Further: nearly all actives have a fitted effect of over 55% in size. Further: potency means the concentration at half of the fitted maximal effect. The essentials:
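Orthogonal cell-based readout: luminescence measured 1-1.5 hrs after adding live-cell Renilla substrate to Vero cells that had been infected with ZIKV-RLuc (MOI 1-2) post-compound, incubated 48-72 hrs at 37 degrees C.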

Assay [12] has as its system Zika virus NS2B-NS3 protease (unlinked). In words: Optimization of GU AMC qHTS for Zika virus inhibitors: Unlinked NS2B-NS3 protease assay (AID 1347151). Further: series mostly up to about 52 µM; nearly all actives have a fitted effect of over 80% in size. The essentials: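 Fluorescence gain (340/450 nm) over 15 min at room temperature, ~20% conversion, gave percent inhibition fitted to a 4-parameter Hill equation; enzyme was unlinked NS2B-NS3 (25 nM final), pH 8.0 Tris buffer.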

A short description of assay [13]: Vero cells viability qHTS for Zika virus inhibitors (AID 1347167). In a few lines:
as §1

Assay [14] concerns the target Glutathione peroxidase 1 (Homo sapiens) (UniProt P07203). As to the kind of experiment: Primary qHTS Assay for Inhibitors of Recombinant Selenoprotein Glutathione Peroxidase 1 (GPX1) (AID 1845191). Further: nearly all actives have a fitted effect of over 65% in size. In a few lines:
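10 nM GPX1 + cpd, 30 min RT; start w/ 1 mM GSH, 0.5 mM cumene hydroperoxide, 0.5 mM NADPH, 100 nM GR, 0.01% BSA; buffer 50 mM Tris-HCl pH 7.5, 2 mM EDTA, 150 mM NaCl; Fl 340/450, 0 & 15 min.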

Assay [15] addresses Phospholipid hydroperoxide glutathione peroxidase GPX4 (Homo sapiens) (UniProt P36969). As to the kind of experiment: Primary qHTS Assay for Inhibitors of Recombinant Selenoprotein Glutathione Peroxidase 4 (GPX4) (AID 1845192). Further: series mostly up to about 50 µM; nearly all actives have a fitted effect of over 65% in size. The settings on record: outcome: dose series up to 50 µM unless noted. The essentials: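 NADPH consumption, followed by fluorescence at 340/450 nm between 0 and 15 min, reports GPX4 activity via coupled glutathione reductase (100 nM). Enzyme 200 nM was pre-exposed to compound 30 min; 0.5 mM cumene hydroperoxide and 1 mM GSH served as substrates.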

Each structure is given as a SMILES string. Records with an inconclusive call do not appear. The source made the active and inactive calls. The call rests on the fitted dose curve; in most records, active means well fitted curve in the direction sought with a large enough effect; inconclusive means small, poorly fitted or top-dose-only effect, or another doubt; inactive means no such curve, though single readings can be large; an effect the other way counts as inactive or inconclusive.

Chain of Furin (Homo sapiens) (P09958 whole entry, looked up): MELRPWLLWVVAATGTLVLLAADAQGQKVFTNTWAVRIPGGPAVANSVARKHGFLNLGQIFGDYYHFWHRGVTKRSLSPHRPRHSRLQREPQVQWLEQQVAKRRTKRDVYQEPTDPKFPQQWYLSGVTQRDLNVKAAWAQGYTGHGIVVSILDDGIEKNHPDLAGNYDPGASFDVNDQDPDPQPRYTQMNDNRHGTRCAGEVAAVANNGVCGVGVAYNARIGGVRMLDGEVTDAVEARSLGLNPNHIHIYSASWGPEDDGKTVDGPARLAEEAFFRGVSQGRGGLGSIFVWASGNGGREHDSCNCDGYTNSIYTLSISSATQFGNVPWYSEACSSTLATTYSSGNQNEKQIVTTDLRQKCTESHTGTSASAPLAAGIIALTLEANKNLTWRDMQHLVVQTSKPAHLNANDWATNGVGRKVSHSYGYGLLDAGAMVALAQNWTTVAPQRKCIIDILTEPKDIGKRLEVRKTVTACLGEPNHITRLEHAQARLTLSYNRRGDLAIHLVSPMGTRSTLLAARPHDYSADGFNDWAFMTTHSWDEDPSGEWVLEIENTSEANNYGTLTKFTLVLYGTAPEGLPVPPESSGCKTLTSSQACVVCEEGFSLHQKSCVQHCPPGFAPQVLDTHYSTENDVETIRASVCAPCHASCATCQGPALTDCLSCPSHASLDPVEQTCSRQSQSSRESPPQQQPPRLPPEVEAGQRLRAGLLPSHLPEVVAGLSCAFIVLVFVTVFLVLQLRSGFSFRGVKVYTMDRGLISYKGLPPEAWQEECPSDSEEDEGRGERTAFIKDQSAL
Chain of Phospholipid hydroperoxide glutathione peroxidase GPX4 (Homo sapiens) (P36969 whole entry, looked up): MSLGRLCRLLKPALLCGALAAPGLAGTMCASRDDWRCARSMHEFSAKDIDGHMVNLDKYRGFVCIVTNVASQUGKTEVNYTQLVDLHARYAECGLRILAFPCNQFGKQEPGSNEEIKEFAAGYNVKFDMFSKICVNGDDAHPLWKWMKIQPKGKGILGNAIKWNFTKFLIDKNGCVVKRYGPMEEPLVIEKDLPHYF
Chain of Glutathione peroxidase 1 (Homo sapiens) (P07203 whole entry, looked up): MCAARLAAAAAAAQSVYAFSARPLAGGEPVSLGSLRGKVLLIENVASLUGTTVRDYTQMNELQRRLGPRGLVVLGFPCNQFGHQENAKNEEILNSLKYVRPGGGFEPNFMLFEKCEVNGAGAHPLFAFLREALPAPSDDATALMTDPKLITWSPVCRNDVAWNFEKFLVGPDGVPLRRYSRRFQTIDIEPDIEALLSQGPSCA

With `CC(=O)Oc1cc2c(c(C)c1OC(C)=O)CC=C1[C@@]2(C)CC[C@@]2(C)[C@H]3C[C@](C)(C(=O)O)CC[C@]3(C)CC[C@]12C`, the Potency result in assay [1] and in assay [8] was “inactive” in each case. In addition, the Potency in assay [2] was 19.2 µM (active); in assay [3], 21.5 µM (active); in assay [4], 13.4 µM (active); in [5] it was 3.49 µM (active); in assay [6] it was 35.5 µM (active); in [7] it was 13.1 µM (active).
Regarding `O=C(O)Cn1ccc2cc(OCc3cccc(-c4cccc(C(F)(F)F)c4)c3)cnc21`, the Potency is 63.9 µM (active) in [1]; 56.9 µM (active) in [2]; 40.3 µM (active) in assay [3]; 141 µM (active) in assay [10]; 28.2 µM (active) in assay [6]; 30.2 µM (active) in assay [11]. Further, the Potency result in [9] is “inactive”.
In the case of `Cc1c(NS(=O)(=O)c2ccccc2)cc(C(C)C)c(O)c1S(=O)(=O)c1ccc(Cl)cc1`, the Potency result in assay [1] was “inactive”.
On to `CC(C)(C)c1ccc(NC(=O)O[C@@H]2CO[C@H]3[C@@H]2OC[C@@H]3Nc2nccc(-c3ccc(-c4ccccc4)cc3)n2)cc1`, for which the Potency in [1] is 62.2 µM (active). Moreover, the Potency entry in assay [2] and in assay [3] was “inactive” in each case.
In the case of `C[S+](CC[C@H](N)C(=O)O)C[C@H]1O[C@@H](n2cnc3c(N)ncnc32)[C@H](O)[C@H]1O` (some centres not stated), the Potency result in assay [1], in [12], in assay [13], in [7], in assay [11] and in assay [14] was “inactive” throughout. For the same compound, the Potency result in assay [15] is “inactive”.
Regarding `O=C(COc1ccc(F)cc1)Nc1ccccc1C(=O)OCc1cc(=O)n2nc(C3CC3)sc2n1`, the Potency entry in assay [1] was “inactive”.
